These results are taken from ChEMBL document CHEMBL2218924, “A broad activity screen in support of a chemogenomic map for kinase signalling research and drug discovery” (Biochem J, 2013).

In the first experiment the target is Tyrosine-protein kinase Lyn (Homo sapiens) (UniProt P07948). As to conditions: at 10 µM.
Tyrosine-protein kinase Lyn (Homo sapiens), sequence (P07948 2-512 limits assumed): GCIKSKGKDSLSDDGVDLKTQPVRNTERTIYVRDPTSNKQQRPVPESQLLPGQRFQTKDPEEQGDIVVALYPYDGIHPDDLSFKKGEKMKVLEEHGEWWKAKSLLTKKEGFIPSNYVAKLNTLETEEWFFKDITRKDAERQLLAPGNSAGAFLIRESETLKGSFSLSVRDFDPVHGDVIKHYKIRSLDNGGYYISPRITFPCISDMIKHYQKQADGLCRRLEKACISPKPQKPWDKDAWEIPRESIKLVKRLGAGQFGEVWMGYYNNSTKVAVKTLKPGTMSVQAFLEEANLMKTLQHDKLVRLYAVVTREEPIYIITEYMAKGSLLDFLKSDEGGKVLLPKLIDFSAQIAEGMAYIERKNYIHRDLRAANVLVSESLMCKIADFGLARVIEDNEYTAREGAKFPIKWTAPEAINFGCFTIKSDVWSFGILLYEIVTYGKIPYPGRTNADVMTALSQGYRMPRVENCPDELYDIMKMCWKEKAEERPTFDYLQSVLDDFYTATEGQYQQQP
On to `CCOC(=O)c1c(C)[nH]c(/C=C2\C(=O)Nc3ccccc32)c1C`, for which the residual activity turned out to be 26%.
Take `CN([C@@H](Cc1ccc(OS(=O)(=O)c2cccc3cnccc23)cc1)C(=O)N1CCN(c2ccccc2)CC1)S(=O)(=O)c1cccc2cnccc12`: the residual activity stood at 59%.
On to `CCOc1nc(NC(=O)Cc2cc(OC)ccc2OC)cc(N)c1C#N`, for which the residual activity is 59%.
For `N#C/C(=C\c1ccc(O)c(O)c1)C(=O)NCc1ccccc1`, the residual activity came to 70%.
For the molecule `O=C(Nc1ccc(Cl)cc1)c1ccccc1NCc1ccncc1`, the residual activity was 2%.
Take `CN(C)S(=O)(=O)c1ccc2c(c1)/C(=C/c1cc3c([nH]1)CCCC3)C(=O)N2`: the residual activity turned out to be 0%.
On to `Fc1ccc(-c2nc3n(c2-c2ccncc2)CCS3)cc1`, for which the residual activity was determined as 74%.
Still for that read-out and setting: as for `Nc1n[nH]c2nc3ccccc3nc12`, the figure is 67%; as for `COc1cc2c(cc1OC)-c1n[nH]c(Nc3cccc(F)c3)c1C2`, 6%; as for `Nc1nccc(-c2c(-c3ccc(F)cc3)ncn2C2CCNCC2)n1`, 6%.
For the molecule `Cn1sc(=O)n(Cc2ccccc2)c1=O`, the residual activity was determined as 92%.
For the molecule `O=S(=O)(NCCNC/C=C/c1ccc(Br)cc1)c1cccc2cnccc12`, the residual activity amounted to 49%.
Take `Cc1cc(C)c(/C=C2\C(=O)Nc3ccccc32)[nH]1`: the residual activity was 8%.
With `N#C/C(=C1/Nc2ccccc2S1)c1ccnc(NCCc2cccnc2)n1`, the residual activity worked out at 15%.
Consider `CC(C)(C)c1nc2c3ccc(F)cc3c3c(=O)[nH]ccc3c2[nH]1`, for which the residual activity is 20%.
On to `CCN1/C(=C/C(C)=O)Sc2ccc(OC)cc21`, for which the residual activity amounted to 37%.
With `O=C1Cc2c([nH]c3ccc([N+](=O)[O-])cc23)-c2ccccc2N1`, the residual activity amounted to 5%.
As to `Oc1cccc(-c2nc(N3CCOCC3)c3oc4ncccc4c3n2)c1`, the residual activity was 57%.
Consider `NC(=O)c1cccc(-c2cc(Nc3ccc(OC(F)(F)F)cc3)ncn2)c1`, for which the residual activity came out at 82%.
With `O=C(Nc1nc2ccccc2n1CCN1CCOCC1)c1cccc([N+](=O)[O-])c1`, the residual activity stood at 87%.
For `N#Cc1c(NC(=O)c2cccc3ccccc23)sc2c1CCCC2`, the residual activity worked out at 62%.
With `Cn1c2ccccc2c2c3c(c4c5ccccc5n(CCC#N)c4c21)CNC3=O`, the residual activity turned out to be 9%.
On to `O=C1NC(=O)C(c2cn(CCCO)c3ncccc23)=C1c1cnccn1`, for which the residual activity worked out at 70%.
Turning to `Nc1ncnc2c1cnn2-c1ccccc1`, the residual activity is 82%.
Turning to `NC(=O)Nc1sc(-c2ccc(F)cc2)cc1C(N)=O`, the residual activity stood at 1%.
For the molecule `O=c1c(-c2ccc(F)cc2)c(-c2ccncc2)[nH]n1-c1ccc(Cl)cc1`, the residual activity was determined as 38%.
In the case of `COc1ccc(Cl)cc1NC(=O)Nc1cc(C)nc2ccccc12`, the residual activity worked out at 87%.
Same read-out and setting: in the case of `O=C1Cc2c([nH]c3ccc(Br)cc23)-c2ccccc2N1` it was 1%; in that of `CC(C)[C@H](CO)Nc1nc(Nc2cc(N)cc(Cl)c2)c2ncn(C(C)C)c2n1`, -1%; in that of `O=c1cc(N2CCOCC2)oc2c(-c3ccccc3)cccc12`, 74%.

The target of a further experiment is Mitogen-activated protein kinase 3 (Homo sapiens) (UniProt P27361). As to conditions: at 1 µM.
Mitogen-activated protein kinase 3 (Homo sapiens), sequence (P27361 whole entry): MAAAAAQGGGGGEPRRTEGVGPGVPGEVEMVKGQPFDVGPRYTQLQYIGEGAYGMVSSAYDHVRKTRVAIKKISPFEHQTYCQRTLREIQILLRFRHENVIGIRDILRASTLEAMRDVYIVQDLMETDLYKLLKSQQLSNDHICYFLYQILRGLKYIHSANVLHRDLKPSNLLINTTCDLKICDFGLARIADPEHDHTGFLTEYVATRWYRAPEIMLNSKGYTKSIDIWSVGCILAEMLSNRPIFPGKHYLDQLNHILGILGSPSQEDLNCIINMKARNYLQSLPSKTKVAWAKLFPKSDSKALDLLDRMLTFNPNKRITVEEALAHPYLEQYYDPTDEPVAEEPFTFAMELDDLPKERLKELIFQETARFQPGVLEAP
Regarding `CCOC(=O)c1c(C)[nH]c(/C=C2\C(=O)Nc3ccccc32)c1C`, the residual activity was found to be 81%.
Turning to `N#C/C(=C\c1ccc(O)c(O)c1)C(=O)NCc1ccccc1`, the residual activity was 77%.
On to `O=C(Nc1ccc(Cl)cc1)c1ccccc1NCc1ccncc1`, for which the residual activity worked out at 77%.
In the case of `Fc1ccc(-c2nc3n(c2-c2ccncc2)CCS3)cc1`, the residual activity was determined as 138%.
With `Cn1sc(=O)n(Cc2ccccc2)c1=O`, the residual activity amounted to 83%.
In the case of `CC(C)(C)c1nc2c3ccc(F)cc3c3c(=O)[nH]ccc3c2[nH]1`, the residual activity is 47%.
On to `Oc1cccc(-c2nc(N3CCOCC3)c3oc4ncccc4c3n2)c1`, for which the residual activity came out at 83%.
In the case of `Cn1c2ccccc2c2c3c(c4c5ccccc5n(CCC#N)c4c21)CNC3=O`, the residual activity came to 52%.
Still for that read-out and setting: as for `Nc1ncnc2c1cnn2-c1ccccc1`, the figure is 82%.
Take `NC(=O)Nc1sc(-c2ccc(F)cc2)cc1C(N)=O`: the residual activity was 80%.
On to `NC(=O)c1ccc(-c2nc(-c3ccc4c(c3)OCCO4)c(-c3ccccn3)[nH]2)cc1`, for which the residual activity came to 96%.
For `COc1ccc(COc2ccc(Cc3cnc(N)nc3N)cc2OC)cc1`, the residual activity was 100%.
In the case of `CC(C)[C@H](CO)Nc1nc(Nc2cc(N)cc(Cl)c2)c2ncn(C(C)C)c2n1`, the residual activity was 91%.
Consider `O=c1cc(N2CCOCC2)oc2c(-c3ccccc3)cccc12`, for which the residual activity turned out to be 78%.

The target is the same in a further experiment. Conditions: at 10 µM.
Consider `CCOC(=O)c1c(C)[nH]c(/C=C2\C(=O)Nc3ccccc32)c1C`, for which the residual activity stood at 91%.
Take `N#C/C(=C\c1ccc(O)c(O)c1)C(=O)NCc1ccccc1`: the residual activity turned out to be 65%.
With `O=C(Nc1ccc(Cl)cc1)c1ccccc1NCc1ccncc1`, the residual activity turned out to be 80%.
With `CN(C)S(=O)(=O)c1ccc2c(c1)/C(=C/c1cc3c([nH]1)CCCC3)C(=O)N2`, the residual activity was determined as 88%.
Still for that read-out and setting: as for `Fc1ccc(-c2nc3n(c2-c2ccncc2)CCS3)cc1`, the figure is 92%; as for `COc1cc2c(cc1OC)-c1n[nH]c(Nc3cccc(F)c3)c1C2`, 76%.
Turning to `Nc1nccc(-c2c(-c3ccc(F)cc3)ncn2C2CCNCC2)n1`, the residual activity came to 35%.
Turning to `Cn1sc(=O)n(Cc2ccccc2)c1=O`, the residual activity stood at 92%.
On the same count and under the same terms, in the case of `O=S(=O)(NCCNC/C=C/c1ccc(Br)cc1)c1cccc2cnccc12` it was 70%; in that of `CC(C)(C)c1nc2c3ccc(F)cc3c3c(=O)[nH]ccc3c2[nH]1`, 64%; in that of `Oc1cccc(-c2nc(N3CCOCC3)c3oc4ncccc4c3n2)c1`, 87%.
As to `Nc1ncnc2c1cnn2-c1ccccc1`, the residual activity was 80%.
`O=c1c(-c2ccc(F)cc2)c(-c2ccncc2)[nH]n1-c1ccc(Cl)cc1`: the residual activity was found to be 66%.
Still for that read-out and setting: in the case of `COc1ccc(COc2ccc(Cc3cnc(N)nc3N)cc2OC)cc1` it was 76%; in that of `CC(C)[C@H](CO)Nc1nc(Nc2cc(N)cc(Cl)c2)c2ncn(C(C)C)c2n1`, 82%; in that of `O=c1cc(N2CCOCC2)oc2c(-c3ccccc3)cccc12`, 73%.
